The source of these data is PubChem BioAssay.

The source made the active and inactive calls.

Assay [1] has as its system Plasmodium falciparum Sir2 (PF13_0152, Sir2A). Put plainly: Plasmodium falciparum Sir2A binding compounds – biochemical, small-molecule microarray, 635 nm fluorescence, primary screen (AID 1098).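 Further: score merges spot fluorescence intensity with its signal-to-noise ratio.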 Conditions: fluorescence 635 nm, higher = more signal.
Assay [2] is described as follows: probe aDKK1 binding to arrayed compounds – biochemical, biotinylated probe, 635/667 nm fluorescence, primary screen (AID 1099).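 Further: score merges 667nm spot fluorescence with signal to noise across triplicate slides.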 The conditions noted are these: small-molecule microarray, higher = more signal.
Assay [3] can be described thus: probe aCHRDL2 binding to arrayed compounds – biochemical, biotinylated probe, 635/667 nm fluorescence, primary screen (AID 1100). The conditions noted are these: small-molecule microarray, higher = more signal.
Assay [4] can be described thus: change in splice reporter luminescence, either direction, cell-based, HEK293, spliceosome inhibition project, primary screen (AID 1101).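 Further: HEK293 cells carrying a splicing-competent luciferase reporter gene; test concentration not given here.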 Conditions: HEK293 splicing luciferase reporter, 24 h, higher = more signal, called active from +8 up or from −8 down. A general note: In a reporter assay the amount or activity of a reporter protein is the signal.
Assay [5] has as its target Fibroblast growth factor 10 (Homo sapiens) (UniProt O15520). The assay can be described thus: compounds binding fibroblast growth factor 10 – biochemical, small-molecule microarray, 635 nm fluorescence, primary screen (AID 1102). Conditions: FGF10 binding, fluorescence 635 nm, higher = more signal.
Assay [6] deals with glycogen synthase kinase-3 (GSK3A per assay name; protocol says GSK3B). The assay can be described thus: compounds binding glycogen synthase kinase-3 – biochemical, small-molecule microarray, 635 nm fluorescence, GSK3A, primary screen (AID 1103). Further: the record names both GSK3A and GSK3B. The conditions noted are these: fluorescence 635 nm, higher = more signal.
Assay [7] concerns the target Epidermal growth factor receptor (Homo sapiens) (UniProt P00533). The assay can be described thus: compounds binding epidermal growth factor receptor – biochemical, small-molecule microarray, 635 nm fluorescence, primary screen (AID 1104).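 Further: score merges 667 nm emission intensity with spot signal to noise over triplicate slides.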 The conditions noted are these: EGFR binding, higher = more signal.
Assay [8] has as its target Follistatin-related protein 3 (Homo sapiens) (UniProt O95633). The assay can be described thus: compounds binding follistatin-related protein 3 – biochemical, small-molecule microarray, 635 nm fluorescence, primary screen (AID 1105).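 Further: score merges emission near 667 nm and signal to noise per printed spot across three slides.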 Conditions: FSTL3 binding, higher = more signal.
The target in assay [9] is Dickkopf-related protein 1 (Homo sapiens) (UniProt O94907). The assay can be described thus: small molecules binding DKK1 protein – biochemical, small-molecule microarray, 635 nm fluorescence scan, primary screen (AID 1106).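 Further: score merges emission near 667 nm with signal to noise over three replicate slides.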 The conditions noted are these: higher = more signal.
Assay [10] deals with Inhibin beta A chain (activin A). The assay can be described thus: small molecules binding activin A – biochemical, small-molecule microarray, 635 nm fluorescence scan, primary screen (AID 1107).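 Further: mouse activin A protein probed at 4.33 µg/mL on printed slides; score merges bound-protein fluorescence near 667 nm with spot signal-to-noise.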 Conditions: INHBA, higher = more signal.
Assay [11] concerns Human papillomavirus type 1a protein E7 (residues 44-93). The assay can be described thus: small molecules binding HPV E7 44-93 – biochemical, small-molecule microarray, residues 44-93, 635 nm fluorescence, primary screen (AID 1108).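 Further: E7 fragment applied at 1 µg/mL in TBST for 1 h at 4 C; score combines spot fluorescence with its signal to noise ratio.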 Conditions: fluorescence 635 nm, higher = more signal.
Assay [12] is described as follows: hepatitis C replication reporter changes, two-sided – Huh7 cells, luciferase reporter, HCV replication inhibitor project, primary screen (AID 1109).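 Further: huh7 hepatoma cells harbouring a luciferase neomycin HCV replicon reporter; luciferase luminescence as measure of HCV replicon replication; test concentration not given here.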 Conditions: Huh7 HCV replicon luciferase reporter, 48 h; higher = more signal.
Assay [13] has as its target Left-right determination factor 2 (Homo sapiens) (UniProt O00292). The assay can be described thus: small molecules binding LEFTY2 protein – biochemical, small-molecule microarray, 635 nm fluorescence scan, primary screen (AID 1110). The conditions noted are these: higher = more signal.
Assay [14] concerns the target Calmodulin-1 (Homo sapiens) (UniProt P0DP23). Put plainly: small molecules binding calmodulin-1 with EGTA – biochemical, small-molecule microarray, Cy5-labelled CALM1, profiling panel (AID 1111).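 Further: labelled calmodulin applied in Tris saline Tween buffer holding calcium plus EGTA and DTT.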 Conditions: Cy5-CALM1 binding fluorescence, higher = more signal.
Assay [15] has the same target. The assay can be described thus: small molecules binding Ca-loaded calmodulin-1 – biochemical, small-molecule microarray, Cy5-labelled CALM1, plus calcium, artefact control for SMM control-protein annotation, profiling panel (AID 1112).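 Further: score merges spot fluorescence with signal to noise from triplicate slides.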 The conditions noted are these: Cy5-CALM1 binding fluorescence, higher = more signal.
Assay [16] in a line: probe aWnt5a binding to arrayed compounds – biochemical, biotinylated probe, 635/667 nm fluorescence, primary screen (AID 1113).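 Further: score merges 667 nm fluorescence intensity with signal-to-noise per printed feature.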 Conditions: small-molecule microarray, higher = more signal.
Assay [17] can be described thus: probe aShh binding to arrayed compounds – biochemical, biotinylated probe, 635/667 nm fluorescence, primary screen (AID 1114).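 Further: probe is biotin-labelled aShh protein from a stem cell growth factor screen; measures binding of labelled protein to compounds printed on the slide; score merges feature fluorescence at 667 nm with signal-to-noise.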 The conditions noted are these: small-molecule microarray, higher = more signal.
Assay [18] in a line: probe aNog binding to arrayed compounds – biochemical, biotinylated probe, 635/667 nm fluorescence, primary screen (AID 1115).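 Further: probe is biotinylated aNog protein used at 0.15 µg/mL for 1 h at 4 C; z-score combines 667 nm fluorescence of each spot with its signal to noise.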 The conditions noted are these: small-molecule microarray, higher = more signal.
The target of assay [19] is Torsin-1A-interacting protein 1 (Homo sapiens) (UniProt Q5JTV8). Put plainly: compound microarray binding of lysate hLAP1 – cell lysate, small-molecule microarray, COS7 lysate, 635/667 nm fluorescence, primary screen (AID 1116). The conditions noted are these: 635 nm fluorescence, higher = more signal.
For assay [20], the target named is Alpha-bungarotoxin (Bungarus multicinctus) (UniProt P60615). Put plainly: compounds binding labelled alpha-BTX control protein – biochemical, small-molecule microarray, Alexa647 label, 635/667 nm fluorescence, artefact control for SMM control protein annotation, profiling panel (AID 1117). Conditions: alpha-BTX-A647 binding fluorescence, higher = more signal.
Sequence of Alpha-bungarotoxin (Bungarus multicinctus) (P60615 whole entry, looked up): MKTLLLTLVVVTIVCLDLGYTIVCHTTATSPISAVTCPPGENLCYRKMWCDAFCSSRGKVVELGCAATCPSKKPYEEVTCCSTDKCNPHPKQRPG

Sequence of Dickkopf-related protein 1 (Homo sapiens) (O94907 whole entry, looked up): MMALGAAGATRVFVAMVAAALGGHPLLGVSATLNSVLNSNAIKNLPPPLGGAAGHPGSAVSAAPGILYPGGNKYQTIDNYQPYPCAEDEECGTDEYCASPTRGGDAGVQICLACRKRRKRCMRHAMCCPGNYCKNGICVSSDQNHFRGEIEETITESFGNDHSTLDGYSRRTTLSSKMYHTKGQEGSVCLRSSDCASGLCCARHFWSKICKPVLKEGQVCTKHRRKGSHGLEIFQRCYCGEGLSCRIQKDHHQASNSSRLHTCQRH
Sequence of Fibroblast growth factor 10 (Homo sapiens) (O15520 whole entry, looked up): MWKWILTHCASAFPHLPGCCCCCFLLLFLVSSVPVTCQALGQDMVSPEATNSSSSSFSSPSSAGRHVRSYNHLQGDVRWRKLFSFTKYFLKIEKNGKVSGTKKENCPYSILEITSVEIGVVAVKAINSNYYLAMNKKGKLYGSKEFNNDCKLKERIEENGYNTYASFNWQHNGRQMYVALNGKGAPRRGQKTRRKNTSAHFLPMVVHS
Sequence of Left-right determination factor 2 (Homo sapiens) (O00292 whole entry, looked up): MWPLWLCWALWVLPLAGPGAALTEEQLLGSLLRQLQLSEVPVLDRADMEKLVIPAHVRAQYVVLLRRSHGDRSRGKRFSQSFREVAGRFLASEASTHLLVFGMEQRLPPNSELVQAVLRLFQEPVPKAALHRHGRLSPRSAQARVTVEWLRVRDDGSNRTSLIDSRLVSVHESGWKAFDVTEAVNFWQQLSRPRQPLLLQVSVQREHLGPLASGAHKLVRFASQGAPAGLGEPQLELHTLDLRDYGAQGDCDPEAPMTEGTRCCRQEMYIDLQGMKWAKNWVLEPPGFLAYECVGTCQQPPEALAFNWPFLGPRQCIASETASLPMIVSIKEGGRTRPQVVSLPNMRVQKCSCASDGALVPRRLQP
Sequence of Follistatin-related protein 3 (Homo sapiens) (O95633 whole entry, looked up): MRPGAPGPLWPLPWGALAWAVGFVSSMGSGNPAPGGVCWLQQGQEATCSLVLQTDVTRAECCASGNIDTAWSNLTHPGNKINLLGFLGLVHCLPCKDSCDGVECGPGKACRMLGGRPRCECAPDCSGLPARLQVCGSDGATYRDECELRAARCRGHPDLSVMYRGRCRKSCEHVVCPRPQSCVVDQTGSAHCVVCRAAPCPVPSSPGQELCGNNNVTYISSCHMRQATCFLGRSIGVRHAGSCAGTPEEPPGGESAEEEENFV
Sequence of Torsin-1A-interacting protein 1 (Homo sapiens) (Q5JTV8 whole entry, looked up): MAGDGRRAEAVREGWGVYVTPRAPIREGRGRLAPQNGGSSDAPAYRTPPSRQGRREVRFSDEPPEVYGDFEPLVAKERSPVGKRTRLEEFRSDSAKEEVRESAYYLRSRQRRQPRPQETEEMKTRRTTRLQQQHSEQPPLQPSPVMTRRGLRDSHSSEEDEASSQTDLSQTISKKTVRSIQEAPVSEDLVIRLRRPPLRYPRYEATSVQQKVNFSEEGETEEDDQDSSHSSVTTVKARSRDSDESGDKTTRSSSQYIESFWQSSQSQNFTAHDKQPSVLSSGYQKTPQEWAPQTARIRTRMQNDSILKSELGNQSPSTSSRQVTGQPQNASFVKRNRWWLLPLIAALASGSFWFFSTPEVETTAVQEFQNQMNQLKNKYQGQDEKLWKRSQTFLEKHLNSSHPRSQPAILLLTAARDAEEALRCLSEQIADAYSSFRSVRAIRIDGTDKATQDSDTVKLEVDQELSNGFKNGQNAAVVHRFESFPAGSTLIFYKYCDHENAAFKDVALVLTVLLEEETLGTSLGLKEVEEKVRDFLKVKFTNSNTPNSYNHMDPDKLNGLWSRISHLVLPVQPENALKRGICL
Sequence of Epidermal growth factor receptor (Homo sapiens) (P00533 whole entry, looked up): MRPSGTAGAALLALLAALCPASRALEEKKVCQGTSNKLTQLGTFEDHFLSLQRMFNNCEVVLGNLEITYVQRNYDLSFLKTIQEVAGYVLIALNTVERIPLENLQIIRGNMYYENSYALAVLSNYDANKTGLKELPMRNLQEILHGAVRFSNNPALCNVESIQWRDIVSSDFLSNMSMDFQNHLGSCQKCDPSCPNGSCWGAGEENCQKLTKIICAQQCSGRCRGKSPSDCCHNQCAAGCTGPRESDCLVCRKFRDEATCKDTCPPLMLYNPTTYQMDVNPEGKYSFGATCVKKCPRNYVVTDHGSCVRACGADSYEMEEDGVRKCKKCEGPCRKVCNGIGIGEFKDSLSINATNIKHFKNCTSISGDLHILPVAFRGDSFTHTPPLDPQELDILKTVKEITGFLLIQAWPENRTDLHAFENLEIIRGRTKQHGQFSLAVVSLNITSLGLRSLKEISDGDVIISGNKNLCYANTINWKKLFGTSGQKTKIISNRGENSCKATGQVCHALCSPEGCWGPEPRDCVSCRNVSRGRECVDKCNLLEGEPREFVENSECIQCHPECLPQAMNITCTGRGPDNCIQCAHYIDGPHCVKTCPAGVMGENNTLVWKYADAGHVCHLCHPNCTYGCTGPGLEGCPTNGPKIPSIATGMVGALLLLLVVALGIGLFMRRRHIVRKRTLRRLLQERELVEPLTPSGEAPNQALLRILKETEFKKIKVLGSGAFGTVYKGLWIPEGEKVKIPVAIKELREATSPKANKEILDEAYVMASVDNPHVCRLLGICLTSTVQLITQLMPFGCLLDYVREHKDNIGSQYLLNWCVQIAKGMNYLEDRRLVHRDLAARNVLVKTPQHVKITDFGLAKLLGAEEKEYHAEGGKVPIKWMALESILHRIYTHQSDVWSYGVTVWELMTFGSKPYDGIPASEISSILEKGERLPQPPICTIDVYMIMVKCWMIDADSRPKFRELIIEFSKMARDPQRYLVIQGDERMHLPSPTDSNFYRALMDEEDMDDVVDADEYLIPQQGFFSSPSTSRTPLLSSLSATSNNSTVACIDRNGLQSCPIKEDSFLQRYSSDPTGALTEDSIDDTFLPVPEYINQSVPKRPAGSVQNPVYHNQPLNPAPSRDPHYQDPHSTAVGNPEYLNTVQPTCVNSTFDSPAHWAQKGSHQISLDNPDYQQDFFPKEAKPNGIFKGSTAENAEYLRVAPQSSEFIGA

Take `COc1ccc([Si](C)(C)[C@H]2[C@H](CCO)O[C@@]3(C(=O)N(C)c4c(Br)cc(C)cc43)[C@@H]2C)cc1`: the composite z-score in [1] was 0.717; in [2], -0.0044; in assay [3], 0.202; in [5], 0.333; in [6], 0.223; in assay [7], 0.127. Further, the composite z-score was 0.4 in [8]; 0.0138 in [9]; 0.449 in [10]; -0.122 in [11]; 0.304 in assay [13]; 0.388 in [14]. Moreover, the composite z-score is 0.204 in assay [15]; -0.0944 in assay [16]; -0.138 in assay [17]; 0.474 in [18]; 0.269 in assay [19]; 0.541 in [20]. Also, the z-score in assay [4] was 4.6 (inactive); in [12], -5.23.

With `O=C1OCC=C[C@H]2OC34C=CCN(CCN5CCOCC5)C(=O)[C@H]3N(CCCO)C(=O)[C@@H]4[C@@H]12` (stereo not given in full), the composite z-score in [1] was 0.112; in [2], -0.218; in [3], -0.0654; in assay [5], -0.116; in [6], 0.394; in [7], -0.0604. The composite z-score in assay [8] is 0.292; in [9] it was 0.163; in [10] it was 0.715; in [11], 0.449; in assay [13], -0.235; in assay [14] it was -0.0514. The composite z-score in assay [15] was -0.944; in assay [16], -0.18; in assay [17] it was -0.223; in assay [18] it was -0.326; in assay [19], 0.819; in assay [20], -0.0967. Besides, the z-score in assay [4] is -1.52 (inactive); in assay [12], 0.658.

`COc1ccc(COC2OC[C@]3(C)[C@H]4C5=C(CN3C(=O)OC(C)(C)C)[C@H](C)C(CO)C(CO)C5CC[C@@H]24)cc1` (stereo not given in full): the composite z-score is 1 in assay [1]; 1.06 in [2]; 0.983 in assay [3]; 0.755 in assay [5]; 1.3 in assay [6]; -0.452 in assay [7]. Also, the composite z-score in [8] is 1.07; in assay [9] it was -0.432; in [10], 0.797; in [11], 1.27; in assay [13], -0.877; in [14] it was 1.44. Besides, the composite z-score in [15] amounted to 0.86; in assay [16], 0.0118; in [17], 0.202; in assay [18], 0.97; in [19], 1.17; in assay [20] it was 0.608. In addition, the z-score is -0.807 (inactive) in assay [4] and -0.355 in assay [12].

As to `COC(=O)C(CC#Cc1ccc2c(c1)[C@]1(C(=O)N2)[C@H](c2ccc(O)cc2)N2[C@H](c3ccccc3)[C@H](c3ccccc3)OC(=O)[C@H]2[C@@H]1C(=O)Nc1nc2ccccc2s1)C(=O)OC`, the composite z-score in assay [1] was 1.59; in assay [2], -0.0329; in assay [3], -0.105; in assay [5], 1.27; in assay [6] it was 1.04; in assay [7] it was 0.626. The composite z-score in assay [8] is 0.929; in assay [9], 0.581; in [10], 0.598; in assay [11] it was 1.39; in assay [13], 0.651; in assay [14], 1.26. The composite z-score was determined as 0.213 in assay [15]; 0.0998 in assay [16]; 0.191 in assay [17]; 0.535 in assay [18]; 1.63 in assay [19]; 1.62 in [20]. Also, the z-score is -0.596 (inactive) in [4] and -0.322 in [12].

For `COc1ccc(C(O)C2C=CC3C(=O)NC(=O)C3N2Nc2ccccn2)c2ccccc12` (stereo not given), the composite z-score in assay [1] is 0.157; in assay [2], 0.046; in assay [3], 0.108; in assay [5] it was 0.392; in assay [6] it was -0.39; in assay [7], 0.307. Also, the composite z-score was 0.16 in assay [8]; 0.378 in [9]; 0.804 in assay [10]; -0.266 in assay [11]; 0.315 in assay [13]; -0.0051 in assay [14]. Besides, the composite z-score is -0.194 in assay [15]; -0.219 in [16]; 0.147 in [17]; -0.0863 in assay [18]; -0.259 in [19]; 0.172 in [20]. The results for the z-score in [4] and in assay [12] were 0.841 (inactive) and 0.307, respectively.

Take `CCCC#C[Si](O[C@H](CC)c1cn([C@H](CO)Cc2ccccc2)nn1)(C(C)C)C(C)C`: the composite z-score is 0.947 in assay [1]; 0.111 in assay [2]; -0.467 in assay [3]; 0.955 in [5]; 0.379 in assay [6]; 0.371 in assay [7]. Moreover, the composite z-score in assay [8] was 1.15; in assay [9], 0.82; in assay [10], -0.253; in assay [11] it was 1.08; in [13], 0.728; in [14], 0.486. Also, the composite z-score in assay [15] was -0.0381; in assay [16], 0.0597; in assay [17] it was -0.0866; in [18], 0.26; in assay [19], 0.761; in [20], 0.701. Further, the values for the z-score in assay [4] and in [12] were -0.118 (inactive) and -0.256, respectively.
